Source: PubChem BioAssay (NCI)
The panel holds about 79,000 compounds, 15% with a hit somewhere; the sample as a whole holds those more often. Active and inactive are the calls of the source. Cut-off read from the data, not from the text of the source: active = growth inhibition above about 70%; inactive = the rest.

How the values were obtained:
[1] = NCI Yeast Anticancer Drug Screen. Data for the rad50 strain (AID 155);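 note: 0% = growth of vehicle-only cultures of the same strain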; conditions: S. cerevisiae rad50 strain growth inhibition; at 50.0 µM; hits give high values
Summary of the method: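 Genetically altered yeast (DNA repair pathway); compound treatment; growth inhibition vs vehicle ctrl.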

[2] = NCI Yeast Anticancer Drug Screen. Data for the mec2-1 strain (AID 157); conditions: S. cerevisiae mec2-1 strain, at 50.0 µM, hits give high values
Summary of the method: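 Strain: mec2-1 (DNA repair/cell cycle alteration). Compound exposure, then growth measured; inhibition expressed relative to vehicle.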

[3] = NCI Yeast Anticancer Drug Screen. Data for the sgs1 mgt1 strain (AID 161);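 note: 0% = growth of cultures given vehicle only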; conditions: S. cerevisiae sgs1 mgt1 strain, at 50.0 µM, hits give high values
Summary of the method: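 Inhibition of yeast growth, normalised to vehicle-treated controls, is reported for a strain bearing genetic alterations in DNA damage repair.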

[4] = NCI Yeast Anticancer Drug Screen. Data for the cln2 rad14 strain (AID 165);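 note: 0% = growth equal to vehicle treated cultures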; conditions: S. cerevisiae cln2 rad14 strain, at 50.0 µM, hits give high values
Summary of the method: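 Compounds are applied to the cln2 rad14 yeast strain, and growth is then compared with that of vehicle-treated cultures to give inhibition.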

[5] = NCI Yeast Anticancer Drug Screen. Data for the bub3 strain (AID 167); conditions: S. cerevisiae bub3 mutant strain, at 50.0 µM, hits give high values
Summary of the method: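 Yeast carrying a defined mutation is treated with each compound, and growth is compared with that of vehicle-exposed cells to give inhibition.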

[6] = NCI Yeast Anticancer Drug Screen. Data for the mlh1 rad18 strain (AID 175); conditions: S. cerevisiae mlh1 rad18 strain growth inhibition; at 50.0 µM; hits give high values
Summary of the method: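 Read-out is yeast growth inhibition, calculated against vehicle-only controls. The compound was applied to a strain engineered with DNA damage repair alterations.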

Compound | growth inhibition [1] | growth inhibition [2] | growth inhibition [3] | growth inhibition [4] | growth inhibition [5] | growth inhibition [6]
O=C(Cc1ccccc1CCO)NCCc1ccccc1 | 5.35% (inactive) | 1.55% (inactive) | -32.9% (inactive) | 24.8% (inactive) | -21.8% (inactive) | 
Cc1ccc(NC(=O)c2cccc(C(=O)Nc3ccc(C)c(Cl)c3)c2)cc1Cl | -28.1% (inactive) | -16.6% (inactive) | -11.2% (inactive) | -35% (inactive) | -5.55% (inactive) | 
FC(F)(F)c1ccc2c(c1)N(CCCN1CCN(CCN3CCCCC3)CC1)c1ccccc1S2 | 88.9% (active) | 46% (inactive) | 89% (active) | 27.2% (inactive) | 87.4% (active) | 
CCOC(=O)/C(C#N)=C/c1ccccc1OC | 35.6% (inactive) | 38.9% (inactive) | 31.9% (inactive) | 10.5% (inactive) | 47.5% (inactive) | 
BrCCOC(OCCBr)(c1ccccc1)c1ccccc1 | 19.8% (inactive) | -10.9% (inactive) | 2.3% (inactive) | 11.5% (inactive) | 4.95% (inactive) | 
CCCCCCCCC(Nc1ccccc1)C(O)CCCCCCCC(=O)O (stereo unspecified) (tested in a mixture with another compound) | -0.1% (inactive) | 1.8% (inactive) | 7.5% (inactive) | -6.1% (inactive) | -7.35% (inactive) | 
[N-]=[N+]=NC1(Cc2ccccc2)C(=O)Nc2ccccc2C1=O (stereo unspecified) | 0.8% (inactive) | -10.1% (inactive) | -19.4% (inactive) | 4.2% (inactive) | -5.65% (inactive) | 
CC(=O)Oc1ccccc1/C=C1\N=C(c2ccccc2)OC1=O | -5.25% (inactive) | 2.25% (inactive) | 1.85% (inactive) | -30.2% (inactive) | -5.25% (inactive) | -6.4% (inactive)
NS(=O)(=O)c1cc(C(=O)O)c(O)c2ccccc12 | 9.85% (inactive) | 3.3% (inactive) | 1.15% (inactive) | -23.8% (inactive) | 6.6% (inactive) | 
Cc1cc(C)n(/N=C/c2ccco2)c(=O)c1C#N | -20.3% (inactive) | -33.1% (inactive) | -26.1% (inactive) | 11.4% (inactive) | -17.5% (inactive) | 
N#Cc1nccc2ccccc12 | 12.2% (inactive) | -13.3% (inactive) | -13.1% (inactive) | -29.1% (inactive) | -1.4% (inactive) | 
Cc1ccc(N2C(=O)CSC2=S)cc1F | 1.55% (inactive) | 6.55% (inactive) | 47.4% (inactive) | 8.15% (inactive) | 5.6% (inactive) | 
CC(=O)c1cc2c(cc1C)C(C)(C)CCC2 | 8.45% (inactive) | 14.2% (inactive) | 3.1% (inactive) | -47.7% (inactive) | -16.4% (inactive) | 
O=C(CCn1[nH]c(=O)c(Cl)c(Cl)c1=O)NOCCCc1ccccc1 | 0.3% (inactive) | -21.7% (inactive) | -8.5% (inactive) | -7.95% (inactive) | 4.3% (inactive) | 
Nc1ccc(P(=O)(O)c2ccc(N)cc2Br)c(Br)c1 | 35.1% (inactive) | -6.1% (inactive) | 18.4% (inactive) | 1.55% (inactive) | -4% (inactive) | 
CCOC(=O)C1CC2(CCC(=O)O2)C(=O)O1 (stereo unspecified) | -5.15% (inactive) | -5.95% (inactive) | -20.6% (inactive) | 3.05% (inactive) | -5.75% (inactive) | 
Nc1cc2c3c(cccc3c1Br)C(=O)NC2=O | 85.2% (active) | 14.6% (inactive) | 35.5% (inactive) | 12.1% (inactive) | 15.3% (inactive) | 
CCCCCCCCCCCCCCCCCC(=O)OCC1OC(OC2(OC(=O)CCCCCCCCCCCCCCCCC)OC(COC(=O)CCCCCCCCCCCCCCCCC)C(OC(=O)CCCCCCCCCCCCCCCCC)C2OC(=O)CCCCCCCCCCCCCCCCC)C(OC(=O)CCCCCCCCCCCCCCCCC)C(OC(=O)CCCCCCCCCCCCCCCCC)C1OC(=O)CCCCCCCCCCCCCCCCC (stereo unspecified) | 17.2% (inactive) | 6% (inactive) | 25.4% (inactive) | -2.75% (inactive) | 17.9% (inactive) | 
Cn1c(=O)c2c(-c3ccccc3)onc2n(C)c1=O | 16.3% (inactive) | 12.8% (inactive) | 22.4% (inactive) | 33.7% (inactive) | 2.8% (inactive) | 
CN1CCC2(CC1)C(=O)N(Cc1ccccc1)C(=O)C2c1ccccc1 (stereo unspecified) | -9.95% (inactive) | -6.95% (inactive) | -6% (inactive) | 6.05% (inactive) | 3.4% (inactive) | 
CCOC(=O)C(=O)C(=O)NN(C)C1=NCCN1 | -11.4% (inactive) | -2.05% (inactive) | 7.45% (inactive) | -13.6% (inactive) |  | 

Compound | growth inhibition [1] | growth inhibition [2] | growth inhibition [3] | growth inhibition [4] | growth inhibition [5] | growth inhibition [6]
O=C(O)CCSc1ccccc1[N+](=O)[O-] | 31.6% (inactive) | -8.6% (inactive) | 23.4% (inactive) | -10.3% (inactive) | -0.9% (inactive) | 
Cc1c(C)c(C)c(CNNC(=S)Nc2cccc(Cl)c2)c(C)c1C | -6.35% (inactive) | 5.7% (inactive) | -1.35% (inactive) | -3.45% (inactive) | -3.5% (inactive) | 
CC(C)(C)c1nc2c(o1)C(=Nc1ccc(F)cc1)c1ccccc1C2=O | 8.6% (inactive) | 3.15% (inactive) | 14.7% (inactive) | 38.1% (inactive) | 0.65% (inactive) | 
C[C@H]1C[C@H]2[C@@H]3CC[C@@]4(OCC4=O)[C@@]3(C)C[C@H](O)[C@]2(F)[C@@]2(C)C=CC(=O)C=C12 | -16.6% (inactive) | -24.4% (inactive) | 1.6% (inactive) | -34.9% (inactive) | 17.4% (inactive) | 
COc1cccc([N+](=O)[O-])c1 | 18.3% (inactive) | 32.2% (inactive) | -14.8% (inactive) | -5.9% (inactive) | -0.9% (inactive) | 
CC(=O)/C(=C/n1ccc(=O)[nH]c1=S)C(=O)Nc1ccc([N+](=O)[O-])cc1 | -18.3% (inactive) | -18.8% (inactive) | -38.2% (inactive) | -20.4% (inactive) | -2.85% (inactive) | 
Cc1cc(Nc2ccc(O)cc2)nc(Nc2ccc(O)cc2)n1 | -8.25% (inactive) | -18.4% (inactive) | -35.3% (inactive) | -34% (inactive) | 10.9% (inactive) | 
Cc1cc[n+](C)c(-c2ccccc2)c1 | 5.65% (inactive) | -2.25% (inactive) | 7% (inactive) | 21.2% (inactive) | 5.9% (inactive) | 
O=S1(=O)C=C(c2ccccc2)C1 | -8.25% (inactive) | -2.4% (inactive) | -19.8% (inactive) | -33.4% (inactive) | 4.25% (inactive) | 
O=C(O)/C=C/c1ccc(C(NC(=O)N2C(=O)C=CC2=O)NC(=O)N2C(=O)C=CC2=O)cc1 | 37.8% (inactive) | 15.8% (inactive) | 42.3% (inactive) | 15.7% (inactive) | 13.3% (inactive) | 
O=C1CC2C(=O)N(Cc3ccccc3)C(=O)C2C(=O)N1 (stereo unspecified) | -3.1% (inactive) | -12.9% (inactive) | -5.3% (inactive) | 1.85% (inactive) | -3.1% (inactive) | 
CCCCCCCCCCCC(=O)N/N=C(\C)c1cccc2ccccc12 | 86.8% (active) | 84.2% (active) | 94% (active) | 59.8% (inactive) | 43.8% (inactive) | 
O=C1c2ccccc2C(=O)N1CCn1[nH]c(=O)c2ccccc2c1=O | -3.25% (inactive) | -10.4% (inactive) | -6.55% (inactive) | 8.9% (inactive) | -3.6% (inactive) | 
O=C1CCc2ccccc21 | -26.6% (inactive) | -10.5% (inactive) | -15% (inactive) | 15.1% (inactive) | 3.25% (inactive) | 
COc1ccc(-c2nnc(Cl)o2)cc1 | -1.95% (inactive) | 14.8% (inactive) | -6.75% (inactive) | -25.9% (inactive) | -21.1% (inactive) | 
COc1cc(NS(=O)(=O)c2ccc(C)cc2)c2nccnc2c1 | 14.1% (inactive) | 15.7% (inactive) | 18.6% (inactive) | -3.35% (inactive) | 11.9% (inactive) | 
COc1ccc(CCC(O)c2ccccc2)cc1 (stereo unspecified) | 25.7% (inactive) | 20.4% (inactive) | 3.65% (inactive) | 16.1% (inactive) | 19.3% (inactive) | 
COc1ccccc1C(=O)N/N=C/c1ccc(O)cc1 | 0% (inactive) | 22.6% (inactive) | 15.3% (inactive) | -2.7% (inactive) | 16.6% (inactive) | 
CC(=O)OCC1OC(n2cc(C)c(=O)[nH]c2=O)C(NC(=O)C(Cl)(Cl)Cl)C(OC(C)=O)C1OC(C)=O (stereo unspecified) | 6.3% (inactive) | -4.6% (inactive) | 2.75% (inactive) | 0% (inactive) | 0% (inactive) | 
CC/C=C/C(C)c1cc(C(=O)O)ccc1OC (stereo unspecified) | 10.9% (inactive) | 4.3% (inactive) | 13.4% (inactive) | 6.55% (inactive) | -13.2% (inactive) | 18% (inactive)
